Pf Dd2 growth: P. falciparum Dd2 growth inhibitors, primary screen, SYBR Green fluorescence, single dose replicates. 94,000 compounds, 2.3% hits. 72 h; hits give low values. activity change, % at 10 µM; in the data active = activity change below about -80%; inconclusive = no clear call, values can overlap the other calls
C diff HTS: C. difficile growth inhibitors, primary screen, HTS. AID 1259249, 2017. Clostridium difficile clinical isolate growth, OD600, 24 h; hits give low values. growth activity, negative = inhibition, % at 16 µg/mL (by protocol). 86,000 compounds, 0.25% hits;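 active = mean growth activity at or below -80% and every replicate also at or below -80%; inconclusive = mean at or below -80% but some replicate above -80%; inactive = mean growth activity above -80%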
T cruzi growth: T. cruzi intracellular proliferation inhibitors, primary screen, cell-based, beta-gal Tulahuen parasites, NIH3T3 host, luminescence. inhibition, % at 8.34 µM. 77,000 compounds, 5.9% hits. T. cruzi beta-gal in NIH3T3, GalScreen luminescence, 90 h;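 active = mean inhibition above about 93%, with at least 55% of replicates each passing it, limit read from the data, passing the limit was not always enough; inconclusive = only one of those two conditions holds; inactive = neither condition holds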
Hits are given with their value; n = inactive; u = inconclusive; x = no result given; ! = a repeat was not active. Sampled rows, rich in hits. Any-hit rate of the full collection: about 6.7%.

SMILES	Pf Dd2 growth	C diff HTS	T cruzi growth
O=S(=O)(c1ccccc1)N1C[C@@H]2N[C@H](C1)C2c1ccc(-c2ccc(F)cc2)cc1 (some centres undefined)	-84.5!	n	x
CC(C)C(=O)Nc1ccc2c(c1)C(=O)N(C)[C@H]1CC[C@@H](CC(=O)NCc3ccccc3)O[C@@H]1CO2	n	n	n
C[C@@H]1CN([C@@H](C)CO)C(=O)c2cc(-c3ccncc3)cnc2O[C@H]1CN(C)C(=O)Cc1cccnc1	n	n	104
COc1ccc(S(=O)(=O)Nc2ccc3c(c2)CC(=O)N([C@H](C)CO)C[C@@H](C)[C@@H](CN(C)Cc2ccc(C(=O)Nc4ccccc4N)cc2)O3)cc1	-84.5	n	n
COCC(=O)N1CCC2(CC1)CN(C(=O)NC1CCCC1)[C@H](CO)c1c2c2ccc(OC)cc2n1C	n	n	x
C[C@H]1CN([C@@H](C)CO)C(=O)c2c(c3ccccc3n2C)-c2ccccc2CO[C@H]1CN(C)C(=O)c1ccc(F)cc1	n	x	n
C[C@@H]1CN([C@H](C)CO)C(=O)c2cc(NC(=O)CCCN(C)C)ccc2O[C@@H](C)CCCCO[C@H]1CN(C)C(=O)CCCN(C)C	n	n	x
COc1ccc(NC(=O)Nc2ccc3c(c2)C(=O)N([C@@H](C)CO)C[C@@H](C)[C@H](CN(C)S(=O)(=O)c2ccccc2)OCCCC[C@H](C)O3)cc1	n	n	n
O=C(Nc1ccc(F)cc1)N[C@H]1CC[C@@H](CCNC(=O)c2ccccc2F)O[C@H]1CO	n	n	x
C[C@@H]1CCCCO[C@@H](CN(C)Cc2ccncc2)[C@H](C)CN([C@H](C)CO)C(=O)c2cc(NC(=O)Nc3ccc(C(F)(F)F)cc3)ccc2O1	n	n	n
O=C(Cc1ccncc1)N1CC[C@@H]2[C@@H](CO)Nc3ccc(-c4cccc(F)c4)cc3[C@@H]21	-92	n	x
COc1ccc(S(=O)(=O)N[C@H]2CC[C@H](CC(=O)NCCc3ccccc3)O[C@@H]2CO)cc1	n	n	x
CS(=O)(=O)N1CCCCN2[C@@H](CO)[C@@H](c3ccc(-c4cccc(C#N)c4)cc3)[C@@H]2C1	n	n	n
C[C@H](CO)N1C[C@H](C)[C@@H](CN(C)C(=O)Nc2cccc3ccccc23)Oc2ccc(NC(=O)Cc3cn(C)c4ccccc34)cc2C1=O	-87.4	x	n
C[C@H]1CN([C@@H](C)CO)C(=O)c2c(c3ccccc3n2C)-c2ccccc2CO[C@H]1CN(C)C(=O)Nc1ccc(-c2ccccc2)cc1	-89	n	x
COc1ccc(NC(=O)N2[C@@H]3CNC[C@H]2C3c2ccc(-c3cccc(OC)c3)cc2)cc1 (some centres undefined)	n	n	x
CC(=O)N1[C@H](CO)[C@H](c2ccc(-c3cncnc3)cc2)[C@@H]1CN(C)C(=O)C1CC1	n	n	x
O=C(Nc1ccc(C(F)(F)F)cc1)N1[C@@H]2CNC[C@H]1C2c1ccc(-c2ccc(F)cc2)cc1 (some centres undefined)	n	-98.9	x
C[C@H](CO)N1C[C@H](C)[C@@H](CN(C)C(=O)c2ccccc2)OCCCC[C@H](C)Oc2ccc(NC(=O)Nc3ccc(C(F)(F)F)cc3)cc2C1=O	n	n	n
CC(C)NC(=O)Nc1ccc2c(c1)C(=O)N([C@H](C)CO)C[C@H](C)[C@@H](CN(C)S(=O)(=O)c1ccc(Cl)cc1)OCCCC[C@H](C)O2	n	n	n
CC(C)c1cn(CC[C@H]2CC[C@@H](NC(=O)C3CC3)[C@@H](CO)O2)nn1	n	x	n
COc1ccc(C#Cc2ccc3c(c2)[C@@H]2[C@@H](CCN2C(=O)C2CCC2)[C@H](CO)N3)cc1	-87	n	x
C[C@@H]1CN([C@@H](C)CO)C(=O)c2c(c3ccccc3n2C)-c2ccccc2CO[C@H]1CN(C)C(=O)Nc1ccc(-c2ccccc2)cc1	-91	n	x
C[C@H]1CN([C@@H](C)CO)S(=O)(=O)c2ccc(C#CC(C)(C)O)cc2O[C@H]1CN(C)C(=O)C1CC1	n	x	n
O=C(C[C@@H]1C=C[C@@H](NC(=O)C2CCC2)[C@@H](CO)O1)NCc1ccncc1	n	n	n
SMILES	Pf Dd2 growth	C diff HTS	T cruzi growth
COc1ccc(S(=O)(=O)Nc2ccc3c(c2)C(=O)N([C@H](C)CO)C[C@@H](C)[C@@H](CN(C)Cc2ccccc2)OCCCC[C@H](C)O3)cc1	n	n	n
COc1ccc2c3c([nH]c2c1)[C@H](CO)N(C(=O)CC1CC1)CC31CN(C(=O)CC2CC2)C1	n	n	x
CN1C(=O)c2cc(NC(=O)c3cnccn3)ccc2OC[C@H]2O[C@@H](CC(=O)N[C@H]3CCN(Cc4ccccc4)C3)CC[C@@H]21	n	n	n
C/C=C/c1ccc([C@@H]2[C@@H](CN(CC)C(=O)CC)N(C(=O)C3CCC3)[C@H]2CO)cc1	n	n	n
COc1ccc(NC(=O)Nc2ccc3c(c2)C(=O)N([C@@H](C)CO)C[C@@H](C)[C@H](CN(C)S(=O)(=O)c2c(C)noc2C)OCCCC[C@@H](C)O3)cc1	n	n	n
CCNC(=O)C[C@H]1CC[C@H]2[C@@H](COc3ccc(NC(=O)Nc4c(C)noc4C)cc3C(=O)N2C)O1	n	n	n
CO[C@H]1CN(C)C(=O)c2cc(NC(=O)c3ccc(F)cc3)ccc2OC[C@@H](C)N(C(C)=O)C[C@@H]1C	n	n	n
CC(=O)N[C@@H]1CC[C@@H](CCNC(=O)Nc2ccc(C(F)(F)F)cc2)O[C@H]1CO	n	n	n
C[C@H]1CN([C@@H](C)CO)C(=O)c2cc(-c3ccccc3)cnc2O[C@@H]1CN(C)C(=O)c1ccccn1	n	x	n
C[C@H](CO)N1C[C@H](C)[C@H](CN(C)CC2CC2)Oc2ccc(NC(=O)Nc3cccc4ccccc34)cc2CC1=O	-89.2	n	x
O=C(C[C@@H]1C[C@H]2c3cc(NC(=O)Nc4ccccc4F)ccc3O[C@H]2[C@H](CO)O1)NCc1ccccn1	n	n	x
COc1cccc(-c2ccc3c(c2)[C@H]2[C@H](CCN2C(=O)C2CCCC2)[C@@H](CO)N3)c1	-83	n	x
C[C@@H]1CN([C@@H](C)CO)C(=O)c2cc(C#Cc3ccccc3F)cnc2O[C@H]1CN(C)C(=O)Cc1ccncc1	n	n	n
CC(C)NC(=O)N1CC[C@@H]2[C@H]1c1cc(-c3cccc(F)c3)ccc1N(C)[C@H]2CO	n	n	n
C[C@@H]1CN([C@H](C)CO)C(=O)c2cc(C#Cc3ccccc3F)cnc2O[C@H]1CN(C)C(=O)Cc1ccncc1	-84	n	n
CNC[C@H]1Oc2c(NS(=O)(=O)c3cccs3)cccc2C(=O)N([C@@H](C)CO)C[C@@H]1C	n	n	n
C[C@@H]1CCCCO[C@@H](CN(C)C(=O)Nc2cccc3ccccc23)[C@@H](C)CN([C@@H](C)CO)C(=O)c2cc(NC(=O)Nc3ccc(C(F)(F)F)cc3)ccc2O1	-91	n	x
O=C(C1CC1)N1C[C@@H]2[C@H](c3ccccc31)[C@@H](CO)N2C(=O)Nc1cccc(F)c1	n	n	n
